“And” between values parts separate entries of the source, which are not always exact repeats. Equal entries are not always repeated. Results filed as inconclusive are left out. The source holds several records for some structures; these can differ, active in one and inactive in another. The source made the active and inactive calls. Unless noted, the call rests on the fitted dose curve; in most records, active means well fitted curve in the direction sought with a large enough effect in the repeat runs; inconclusive means weak or mixed curves; inactive means no such curve, though single readings can be large; an effect the other way counts as inactive or inconclusive.
How the values were obtained:
[1] = qHTS assay to identify small molecule antagonists of the estrogen receptor alpha (ER-alpha) signaling pathway using the BG1 cell line in the presence of 0.1 nM 17-beta-estradiol - cell viability counter screen (AID 1259241); further: nearly all actives have a fitted effect of over 40% in size
In short: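 Measures cytotoxicity alongside the ER-alpha antagonist readout: VM7Luc4E2 cells, charcoal-stripped serum, 0.1 nM 17beta-estradiol final, 22 hr compound incubation at 37C, CellTiter-Fluor fluorescence.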

[2] = qHTS assay to identify small molecule antagonists of the androgen receptor (AR) signaling pathway using the MDA cell line in the presence of 0.5 nM R1881 - cell viability counter screen (AID 1259242); further: nearly all actives have a fitted effect of over 45% in size
In short: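 Counter screen for cytotoxicity run in the same wells as the AR antagonist reporter screen: MDA-kb2 cells were treated 16 hr with test compounds and 0.5 nM R1881, then live-cell protease activity was measured by fluorescence.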

[3] = molecular target: Estrogen receptor (Homo sapiens) (UniProt P03372); assay: qHTS assay to identify small molecule antagonists of the estrogen receptor alpha (ER-alpha) signaling pathway using the BG1 cell line in the presence of 0.1 nM 17-beta-estradiol (AID 1259244); further: nearly all actives have a fitted effect of over 50% in size
Estrogen receptor (Homo sapiens), sequence (P03372 whole entry, looked up): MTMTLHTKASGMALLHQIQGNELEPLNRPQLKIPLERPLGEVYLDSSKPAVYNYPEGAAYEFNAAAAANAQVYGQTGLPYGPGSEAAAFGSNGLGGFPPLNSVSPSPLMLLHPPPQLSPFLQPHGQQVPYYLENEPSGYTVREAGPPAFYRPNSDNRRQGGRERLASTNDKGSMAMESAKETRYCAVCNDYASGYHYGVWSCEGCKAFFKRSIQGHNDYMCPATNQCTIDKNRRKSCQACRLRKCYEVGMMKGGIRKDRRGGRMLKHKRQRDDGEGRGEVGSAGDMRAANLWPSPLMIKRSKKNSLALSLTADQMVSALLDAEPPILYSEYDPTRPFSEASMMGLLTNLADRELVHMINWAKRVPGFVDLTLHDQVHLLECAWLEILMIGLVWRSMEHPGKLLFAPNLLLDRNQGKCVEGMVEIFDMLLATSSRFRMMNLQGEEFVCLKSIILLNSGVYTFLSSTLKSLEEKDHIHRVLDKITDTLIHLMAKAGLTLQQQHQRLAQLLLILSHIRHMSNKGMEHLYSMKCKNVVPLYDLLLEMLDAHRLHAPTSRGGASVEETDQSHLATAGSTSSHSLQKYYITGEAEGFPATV
In short: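 Cells: VM7Luc4E2, endogenous ER-alpha, 4x ERE-luc stable. Pre-culture 5 d, phenol red-free, charcoal-stripped FBS. Plated 24 h, compound + E2 0.1 nM final, 22 h 37C/5% CO2. Readout ONE-Glo luminescence.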

[4] = qHTS assay to identify small molecule HDAC inhibitors (AID 1259364); further: top concentration of the series differs between compounds; nearly all actives have a fitted effect of over 45% in size
In short: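 Luminescence from a cell-permeant luminogenic class I/II HDAC substrate reports endogenous deacetylase activity in intact HCT-116 cells treated with compounds for 2 h.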

[5] = qHTS assay to identify small molecule HDAC inhibitors - cell viability counter screen (AID 1259365); further: series mostly up to about 92 µM; nearly all actives have a fitted effect of over 50% in size
In short: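 Following a 2hr exposure of overnight-plated wild-type HCT-116 cells to DMSO-delivered compounds, CellTiter-Glo was added and luminescence recorded after 30min at room temperature.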

[6] = qHTS assay to identify small molecule agonists of the sonic hedgehog signaling (Shh) pathway - cell viability counter screen (AID 1259366); further: nearly all actives have a fitted effect of over 50% in size
In short: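 After a 4hr attachment at 37C, NIH/3T3 cells bearing an integrated Gli1-driven luciferase reporter were dosed with compounds. Treatment lasted 24hr, with the final hour including CellTiter-Fluor for a fluorescence viability measurement.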

[7] = qHTS assay to identify small molecule antagonists of the sonic hedgehog signaling (Shh) pathway - cell viability counter screen (AID 1259367); further: nearly all actives have a fitted effect of over 55% in size
In short: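 Cells: 3T3 Gli1-Luc, 2,000/well, 4 hr pre-incubation. Compounds in DMSO, then conditioned medium. Incubation 24 hr, 37C, 5% CO2. CellTiter-Fluor at 23 hr, 1 hr, fluorescence.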

[8] = qHTS assay to identify small molecule agonists of the sonic hedgehog signaling (Shh) pathway (AID 1259368; calls by dose curve;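 further: NIH/3T3-derived 3T3Gli1-Luc cells carrying a stable Gli1-driven firefly luciferase reporter; series mostly up to about 92 µM; nearly all actives have a fitted effect of over 15% in size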)
In short: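 3T3Gli1-Luc (NIH/3T3 clone, stable Gli1-Luc); 4 hr pre-incubation, then cpd in DMSO 24 hr, 37 C/5% CO2; luciferase reagent 30 min RT; luminescence.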

[9] = qHTS assay to identify small molecule antagonists of the sonic hedgehog signaling (Shh) pathway (AID 1259369; calls by dose curve; further: nearly all actives have a fitted effect of over 45% in size; further: potency means the concentration at half of the fitted maximal effect)
In short: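 3T3Gli1-Luc, conditioned-medium-stimulated, 24hr cpd, 37C/5% CO2; Gli1-driven firefly Luc luminescence after 30min RT with luciferase reagent. Cells plated 4hr before cpd.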

[10] = qHTS assay to identify small molecule agonists of the androgen receptor (AR) signaling pathway in the presence of an antagonist - cell viability counter screen (AID 1259379);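 further: MDA-kb2 human breast cancer cells carrying an MMTV luciferase reporter; series mostly up to about 92 µM; nearly all actives have a fitted effect of over 25% in size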
In short: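 Cells: MDA-kb2 (MMTV-luc, AR and GR elements), 3,000/well, 5 hr settle. Added: nilutamide 3.0uM final, then compounds (15 conc.). Incubation: 16 hr, 37C, no CO2. Read-out: CellTiter-Fluor, 1 hr, fluorescence.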

[11] = qHTS assay to identify small molecule agonists of the estrogen receptor beta (ER-beta) signaling pathway - cell viability counter screen (AID 1259380); further: nearly all actives have a fitted effect of over 30% in size
In short: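 HEK293T ER-beta-UAS-bla; 2% CS-FBS; 6 hr pre-plate, 16 hr cpd at 37C/5% CO2; LiveBLAzer read first, then CellTiter-Glo 30 min RT, luminescence.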

[12] = qHTS assay to identify small molecule antagonists of the estrogen receptor beta (ER-beta) signaling pathway - cell viability counter screen (AID 1259382);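 further: HEK293T cells carrying ER-beta-UAS-bla reporter stimulated with estradiol; series mostly up to about 92 µM; nearly all actives have a fitted effect of over 55% in size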
In short: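 Cells: ER-beta-UAS-bla HEK293T, 2,000/well, 2% CS-FBS, 6 hr settle. Cpd + E2 (1nM final), 16 hr, 37C/5% CO2. Bla FRET substrate 2 hr RT, then CellTiter-Glo 30 min RT, luminescence.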

[13] = molecular target: Estrogen receptor (Homo sapiens) (UniProt P03372); assay: qHTS assay to identify small molecule agonists of the estrogen receptor alpha (ER-alpha) signaling pathway in the presence of an antagonist (AID 1259383; calls by dose curve; further: nearly all actives have a fitted effect of over 15% in size; further: potency means the concentration at half of the fitted maximal effect; on activation: top concentration of the series differs between compounds)
In short: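 VM7Luc4E2, endog. ER-alpha + 4×ERE-luc; charcoal-stripped FBS, phenol red-free, 5 d; 24hr plating; +10.0nM ICI-182,780 (final); cpds 15 conc, 22hr, 37C/5% CO2; ONE-Glo luminescence.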

[14] = qHTS assay to identify small molecule agonists or antagonists of the thyroid stimulating hormone receptor (TSHR) signaling pathway - wild type cell line counter screen (AID 1259384; calls by dose curve)
In short: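 Counter screen in untransfected Hek293: compounds (15-point titration, triplicate) plus phosphodiesterase inhibitor Ro20-1724 added after 18 h plating; 30 min RT. Intracellular cAMP via competitive d2/cryptate immunoassay, 1 h incubation.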

[15] = molecular target: Thyrotropin receptor (Homo sapiens) (UniProt P16473); assay: qHTS assay to identify small molecule antagonists of the thyroid stimulating hormone receptor (TSHR) signaling pathway (AID 1259385; calls by dose curve; further: nearly all actives have a fitted effect of over 20% in size)
Thyrotropin receptor (Homo sapiens), sequence (P16473 whole entry, looked up): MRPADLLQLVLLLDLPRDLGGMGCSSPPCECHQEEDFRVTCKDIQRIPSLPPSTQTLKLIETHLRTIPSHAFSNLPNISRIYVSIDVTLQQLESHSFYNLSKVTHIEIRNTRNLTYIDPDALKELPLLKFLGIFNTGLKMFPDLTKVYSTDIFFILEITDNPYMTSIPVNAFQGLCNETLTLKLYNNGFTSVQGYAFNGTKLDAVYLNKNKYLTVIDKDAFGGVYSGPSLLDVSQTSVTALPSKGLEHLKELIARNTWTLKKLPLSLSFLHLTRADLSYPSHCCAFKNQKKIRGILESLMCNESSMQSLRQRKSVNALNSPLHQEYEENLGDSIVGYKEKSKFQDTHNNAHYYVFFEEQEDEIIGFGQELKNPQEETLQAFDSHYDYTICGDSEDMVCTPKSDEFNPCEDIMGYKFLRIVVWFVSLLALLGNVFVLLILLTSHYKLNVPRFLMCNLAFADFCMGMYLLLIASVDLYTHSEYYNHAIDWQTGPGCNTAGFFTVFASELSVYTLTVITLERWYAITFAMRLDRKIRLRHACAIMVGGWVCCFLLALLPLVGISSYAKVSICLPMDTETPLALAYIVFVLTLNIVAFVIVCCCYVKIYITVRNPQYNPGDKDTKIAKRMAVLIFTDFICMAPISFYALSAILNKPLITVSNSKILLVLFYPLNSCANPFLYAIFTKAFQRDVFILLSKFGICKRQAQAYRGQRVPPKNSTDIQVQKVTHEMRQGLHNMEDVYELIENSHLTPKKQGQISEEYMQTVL
In short: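 Antagonist mode: compound-treated TSHR-expressing HEK293 cells were stimulated with 1.5 ng/mL TSH (final) in presence of Ro20-1724 for 30 min at RT. HTRF cAMP detection after 1 h; each compound tested at 15 concentrations, triplicate.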

[16] = qHTS assay to identify small molecule phospholipidosis (PLD) inducers (AID 1259344; active means well fitted curve in the direction sought with a large enough effect; an effect the other way counts as inactive or inconclusive)
In short: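 Phospholipidosis is scored by imaging LipidTOX-stained pits in HepG2 cells exposed to compound for 24 h at 37 C; pit counts and integrated intensities per well and per cell serve as outputs.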

[17] = molecular target: Estrogen receptor beta (Homo sapiens) (UniProt Q92731); assay: qHTS assay to identify small molecule antagonists of the estrogen receptor beta (ER-beta) signaling pathway (AID 1259378; active means well fitted inhibition curve with a large enough effect in the signal ratio in the repeat runs, not every such curve was filed as active; the % refers to the signal ratio)
Estrogen receptor beta (Homo sapiens), sequence (Q92731 whole entry, looked up): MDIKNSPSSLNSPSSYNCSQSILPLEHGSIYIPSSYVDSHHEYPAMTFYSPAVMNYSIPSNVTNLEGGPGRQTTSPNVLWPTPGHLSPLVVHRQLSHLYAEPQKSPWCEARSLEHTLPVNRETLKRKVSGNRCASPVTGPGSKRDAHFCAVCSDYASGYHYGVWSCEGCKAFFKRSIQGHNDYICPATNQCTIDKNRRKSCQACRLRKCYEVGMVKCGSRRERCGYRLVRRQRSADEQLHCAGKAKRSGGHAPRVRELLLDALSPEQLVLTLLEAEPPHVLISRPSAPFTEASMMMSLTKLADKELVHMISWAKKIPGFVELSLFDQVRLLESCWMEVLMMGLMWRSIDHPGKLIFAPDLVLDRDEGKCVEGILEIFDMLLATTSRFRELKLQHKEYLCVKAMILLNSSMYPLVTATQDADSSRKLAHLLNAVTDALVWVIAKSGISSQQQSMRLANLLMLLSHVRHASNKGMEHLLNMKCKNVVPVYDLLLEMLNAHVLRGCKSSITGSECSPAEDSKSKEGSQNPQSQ
In short: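 Antagonist mode: compounds added to beta-lactamase reporter HEK293T ER-beta-UAS cells stimulated with E2 (1nM final), 16 hr at 37C. LiveBLAzer B/G FRET substrate, 2 hours room temperature, fluorescence read-out.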

[18] = molecular target: Estrogen receptor beta (Homo sapiens) (UniProt Q92731); assay: qHTS assay to identify small molecule agonists of the estrogen receptor beta (ER-beta) signaling pathway (AID 1259377; active means well fitted activation curve with a large enough effect in the signal ratio in the repeat runs, not every such curve was filed as active; the % refers to the signal ratio; further: potency means the concentration at half of the fitted maximal effect)
In short: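 In HEK293T cells bearing a UAS-beta-lactamase reporter under ER-beta control, DMSO-delivered compounds were incubated for 16 hr at 37C. Activity was detected as fluorescence 2 hours after LiveBLAzer B/G FRET substrate addition.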

[19] = molecular target: Androgen receptor (Homo sapiens) (UniProt P10275); assay: qHTS assay to identify small molecule antagonists of the androgen receptor (AR) signaling pathway using the MDA cell line in the presence of 0.5 nM R1881 (AID 1259243); further: nearly all actives have a fitted effect of over 50% in size
Androgen receptor (Homo sapiens), sequence (P10275 whole entry, looked up): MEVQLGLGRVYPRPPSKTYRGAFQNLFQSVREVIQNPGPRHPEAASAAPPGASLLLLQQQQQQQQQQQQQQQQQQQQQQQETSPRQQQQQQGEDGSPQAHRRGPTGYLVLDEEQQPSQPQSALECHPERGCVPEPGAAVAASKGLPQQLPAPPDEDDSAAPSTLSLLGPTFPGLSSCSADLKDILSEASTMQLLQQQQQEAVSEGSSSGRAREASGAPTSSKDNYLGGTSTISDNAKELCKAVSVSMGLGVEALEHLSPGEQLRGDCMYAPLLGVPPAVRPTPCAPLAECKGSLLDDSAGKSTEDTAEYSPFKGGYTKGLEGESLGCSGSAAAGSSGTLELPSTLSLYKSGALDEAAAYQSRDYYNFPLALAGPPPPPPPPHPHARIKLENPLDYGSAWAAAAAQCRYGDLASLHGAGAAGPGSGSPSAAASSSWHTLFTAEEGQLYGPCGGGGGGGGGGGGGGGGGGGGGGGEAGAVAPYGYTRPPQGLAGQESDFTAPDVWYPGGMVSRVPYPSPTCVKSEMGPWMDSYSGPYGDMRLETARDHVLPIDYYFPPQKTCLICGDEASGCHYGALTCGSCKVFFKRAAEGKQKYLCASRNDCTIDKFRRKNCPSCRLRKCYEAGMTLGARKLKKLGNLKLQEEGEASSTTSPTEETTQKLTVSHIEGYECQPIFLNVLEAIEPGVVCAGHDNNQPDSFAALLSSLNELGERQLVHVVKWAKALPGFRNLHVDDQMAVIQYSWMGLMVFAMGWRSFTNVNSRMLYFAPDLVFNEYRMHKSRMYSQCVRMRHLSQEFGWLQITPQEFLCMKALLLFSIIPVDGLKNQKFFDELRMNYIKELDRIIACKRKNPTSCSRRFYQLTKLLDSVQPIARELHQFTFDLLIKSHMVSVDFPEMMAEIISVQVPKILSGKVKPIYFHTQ
In short: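 Luciferase luminescence is the read-out: compounds are tested for suppressing 0.5 nM R1881-driven MMTV reporter activity in MDA-kb2 cells after 16 hr at 37C.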

[20] = molecular target: Androgen receptor (Homo sapiens) (UniProt P10275); assay: qHTS assay to identify small molecule agonists of the androgen receptor (AR) signaling pathway in the presence of an antagonist (AID 1259381; calls by dose curve; further: nearly all actives have a fitted effect of over 15% in size)
In short: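 MDA-kb2 cells, 3,000/well, rested 5hr at 37C/0% CO2 → nilutamide 3.0uM final or buffer → compounds, 15 conc. → 16hr at 37C → ONE-Glo, 30min RT → luminescence.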

Measured: Potency

CCO[Si](CCCN)(OCC)OCC
inactive: [1] | [2] | [3] | [4] | [5] | [6] | [7] | [8] | [9] | [10] | [11] | [12] | [13] | [14] | [15]

CC(C)c1cccc(C(C)C)c1
inactive: [1] | [2] | [3] | [4] | [5] | [6] | [7] | [8] | [9] | [10] | [11] | [13] | [14] | [15]

O=C1C(c2[nH]c3ccccc3c2O)=Nc2ccccc21
inactive: [1] | [2] | [16] | [4] | [5] | [6] | [7] | [8] | [9] | [17] | [10] | [12] | [14] | [15]

C[C@]12CC[C@@H]3c4ccc(O)cc4CC[C@H]3[C@@H]1C[C@@H](O)[C@@H]2O
active: [9] 13.7 µM and 5.96 µM | [18] 4.3 nM and 3 nM
inactive: [1] | [2] | [16] | [4] | [5] | [6] | [7] | [8] | [10] | [14] | [15]

C=CC[N+](C)(C)CC=C
inactive: [1] | [2] | [4] | [5] | [6] | [7] | [8] | [9] | [18] | [17] | [10] | [12] | [14] | [15]

CCNc1cccc(C)c1
inactive: [1] | [2] | [3] | [4] | [5] | [6] | [7] | [8] | [9] | [10] | [11] | [12] | [13] | [14] | [15]

CC1(C)NC(=O)NC1=O
inactive: [1] | [2] | [3] | [4] | [5] | [6] | [7] | [8] | [9] | [10] | [12] | [13] | [14] | [15]

Brc1ccc(Br)c(Br)c1
inactive: [1] | [2] | [3] | [4] | [5] | [6] | [7] | [8] | [9] | [10] | [11] | [13] | [14] | [15]

CN(C)c1ccc(Cc2ccc(N(C)C)cc2)cc1
inactive: [1] | [2] | [4] | [5] | [6] | [7] | [8] | [9] | [18] | [17] | [10] | [12] | [14] | [15]

COc1ccc(CCC(C)=O)cc1
inactive: [1] | [2] | [4] | [5] | [6] | [7] | [8] | [9] | [18] | [17] | [10] | [11] | [12] | [14] | [15]

CC(CCO)CC(C)(C)C (configuration not stated)
inactive: [2] | [19] | [3] | [4] | [5] | [6] | [7] | [8] | [9] | [18] | [17] | [10] | [11] | [20] | [12] | [13] | [14] | [15]

O=C(O)c1ccccc1C(=O)O
inactive: [1] | [2] | [3] | [4] | [5] | [6] | [7] | [8] | [9] | [10] | [11] | [13] | [14] | [15]

CCOCCOCCOCCO
inactive: [1] | [2] | [4] | [5] | [6] | [7] | [8] | [9] | [18] | [17] | [10] | [11] | [12] | [14] | [15]

CCCCCCCC=O
inactive: [1] | [2] | [3] | [4] | [5] | [6] | [7] | [8] | [9] | [10] | [11] | [13]

CC1(C)CC(N)CC(C)(CN)C1 (configuration not stated)
inactive: [1] | [2] | [3] | [4] | [5] | [6] | [7] | [8] | [9] | [10] | [11] | [14] | [15]
13.9 µM (active) and inactive: [13]

C=Cc1ccc(C)cc1
inactive: [1] | [2] | [4] | [5] | [6] | [7] | [8] | [9] | [18] | [10] | [11] | [12] | [14] | [15]

C=CC(=O)OCCC(=O)O
inactive: [1] | [2] | [3] | [4] | [5] | [6] | [7] | [8] | [9] | [10] | [11] | [12] | [13] | [14] | [15]

O=C(O)CCCCCCCCC(=O)O
inactive: [1] | [2] | [4] | [5] | [6] | [7] | [8] | [9] | [10] | [11] | [14] | [15]

OCc1ccccc1
inactive: [2] | [19] | [3] | [16] | [4] | [5] | [6] | [7] | [8] | [9] | [18] | [10] | [11] | [20] | [13] | [14] | [15]

Clc1ccccn1
inactive: [1] | [2] | [4] | [5] | [6] | [7] | [8] | [9] | [18] | [10] | [11] | [12] | [14] | [15]

Source: PubChem BioAssay (Tox21)
